# Source: PubChem (National Center for Advancing Translational Sciences (NCATS))
# This is a sample that favours compounds with a hit; in the whole collection about 11% have one here.
# ALDH1A1 block: blocks purified human ALDH1A1 activity. P00352. actives 7.3% (n = 220,000). Purified ALDH1A1, NADH fluorescence, propionaldehyde substrate. Potency, µM (series often up to 75.3 µM), without a hit: top-dose activity, negative = inhibition, usual class: inhibitors; active = well fitted inhibition curve with a large enough effect, not every such curve was filed as active; inconclusive = small, poorly fitted or top-dose-only effect, or another doubt; inactive = no such curve, though single readings can be large or run the other way;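 note: potency is the fitted concentration of half-maximal effect; plate controls were no enzyme wells and a reference inhibitor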
# Target sequence (P00352 whole entry, looked up): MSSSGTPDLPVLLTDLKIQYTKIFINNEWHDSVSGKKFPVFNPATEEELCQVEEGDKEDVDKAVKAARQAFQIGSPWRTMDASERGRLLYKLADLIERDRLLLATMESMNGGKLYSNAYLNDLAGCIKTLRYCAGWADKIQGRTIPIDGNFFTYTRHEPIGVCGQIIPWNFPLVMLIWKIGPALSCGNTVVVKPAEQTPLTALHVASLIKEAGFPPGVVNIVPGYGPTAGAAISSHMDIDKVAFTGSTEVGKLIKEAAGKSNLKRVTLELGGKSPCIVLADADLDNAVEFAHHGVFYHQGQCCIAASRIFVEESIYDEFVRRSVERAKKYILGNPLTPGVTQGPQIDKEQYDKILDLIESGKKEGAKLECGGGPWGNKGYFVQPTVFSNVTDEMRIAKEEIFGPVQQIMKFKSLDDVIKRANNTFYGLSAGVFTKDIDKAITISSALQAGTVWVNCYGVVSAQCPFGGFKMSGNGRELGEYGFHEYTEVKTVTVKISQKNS
# IMPase Li cell: cell-permeable IMPase inhibitors with lithium potentiation; CHO-M1 cells, IP1 TR-FRET (IP-One), carbachol + lithium; Potency, µM (doses to about 59.4 µM), for the others: at the highest dose activity, negative = IMPase inhibition, hits mostly inhibitors; actives 0.35% (n = 210,000); AID 1457;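 note: IP1 builds up when IMPase is blocked and the TR-FRET signal falls; potency is the fitted concentration of half-maximal effect; plate controls were basal vehicle for no effect and high inhibitor control for full effect; nearly all actives have a fitted effect of over 50% in size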
#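 CHO-M1, 2000 cells/well, 16–30 h culture; cpd + low Li+, 30 min 37C; lysis with d2-IP1/Eu-anti-IP1 Ab, 10 min RT; TR-FRET 665/620 ratio and 620 channel; AC50 via Hill.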
# IMPase cell inh: membrane-permeable compound that blocks inositol monophosphatase. P97697. CHO-M1 cells, IP1 accumulation, HTRF TR-FRET ratio. inhibition (IP1 accumulation), % at 46.1 µM. 120,000 tested, under 10 active; active = well fitted curve in the direction sought with a large enough effect in the signal ratio, not every such curve was filed as active; inconclusive = small, poorly fitted or top-dose-only effect, or a change in a side signal; inactive = no such curve, though single readings can be large or run the other way; the % refers to the signal ratio;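 note: cells stimulated with carbachol in lithium chloride buffer; plate controls were DMSO basal wells for no effect and reference inhibitor wells for full effect; higher means more IMPase inhibition seen as more IP1 and lower FRET ratio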
# Target sequence (P97697 whole entry, looked up): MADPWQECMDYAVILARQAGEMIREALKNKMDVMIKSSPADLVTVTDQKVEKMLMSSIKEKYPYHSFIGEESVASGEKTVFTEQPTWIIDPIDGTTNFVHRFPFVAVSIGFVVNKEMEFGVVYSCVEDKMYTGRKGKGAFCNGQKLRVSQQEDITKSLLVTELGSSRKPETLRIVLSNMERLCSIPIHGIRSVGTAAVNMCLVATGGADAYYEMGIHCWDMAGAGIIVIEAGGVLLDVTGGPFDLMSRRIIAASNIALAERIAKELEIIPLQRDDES
#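 CHO-M1, 2000 cells/well, cultured 16–30 h; cpd up to 46 uM; carbachol (50 uM solution, stimulation buffer w/ 50 mM LiCl, pH 7.4), 30 min 37C; IP-One TR-FRET, 10 min RT; Ex 320/Em 665, 620; Hill-fit AC50.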
# HPGD inh: inhibitors of human 15-hydroxyprostaglandin dehydrogenase (HPGD) | Potency, µM, without a hit: at the highest dose activity change, negative = inhibition, most hits filed as inhibitors | P15428 | actives 4.3% (n = 150,000) | AID 894 | purified HPGD, NADH fluorescence kinetic, PGE2 substrate; active = well fitted inhibition curve with a large enough effect, not every such curve was filed as active; inconclusive = small, poorly fitted or top-dose-only effect, or another doubt; inactive = no such curve, though single readings can be large or run the other way; note: potency is the fitted concentration of half-maximal effect
#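 20 nM HPGD preincubated 15 min at room temperature with compound in 50 mM Tris-HCl pH 8, 0.01% Tween 20. Started with 1 mM NAD+ and 30 uM prostaglandin E2; NADH fluorescence (360/450 nm) read 5 times over 30-s intervals, last minus first.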
# PNC assembly inh: perinucleolar compartment assembly inhibition; PC3M PTB-GFP, PNC prevalence imaging, 16 h; hits give low values; activity change (PNC), negative = inhibition, % at 10 µM; actives 3.1% (n = 140,000); AID 2417;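 active = readout at or below -70, meaning at least 70% loss of cells showing the perinucleolar compartment, a nuclear body marking cancer cells; inconclusive = readout between -30 and a set limit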;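 note: plate controls were DMSO wells for no effect and camptothecin positive control wells for full effect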
#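 PC3M cells stably expressing PTB-GFP, 750–1000 cells/well, treated 16 h at 37 °C with compound (23 nl of library stock), in duplicate. After paraformaldehyde fixation and Hoechst stain, imaged at 20x; PNC prevalence scored by image analysis.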
# ALOX12 inhib: blocks human 12-lipoxygenase activity; purified 12-hLO, xylenol orange hydroperoxide absorbance; Potency, µM (doses to about 57.1 µM), inactives show at the top dose activity change, negative = inhibition, most hits filed as inhibitors; actives 0.12% (n = 150,000); AID 1452; note: potency is the fitted concentration of half-maximal effect; nearly all actives have a fitted effect of over 55% in size
#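 Xylenol orange chromogenic assay: hydroperoxide from 12hLO oxidises Fe(II), giving red-shifted Fe(III)-XO absorbance. Conditions: 150 nM enzyme, 40 uM arachidonic acid, 25 mM Hepes pH 7.0, 0.01% Triton X-100, 30 min, room temperature.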
# Active calls of the source: *; u = inconclusive; x = not tested or not shown; [ ] = remark or other dose. Unless noted, calls come from the whole dose curve; as a rule, active = well fitted curve in the direction sought with a large enough effect; inconclusive = small, poorly fitted or top-dose-only effect, or another doubt; inactive = no such curve, though single readings can be large; an effect the other way counts as inactive or inconclusive. Unless noted, % is set by controls: 0 for no effect and ±100 for the full control effect.
SMILES,ALDH1A1 block,IMPase Li cell,IMPase cell inh,HPGD inh,PNC assembly inh,ALOX12 inhib
COC(=O)c1c(NC(=O)CCCOc2ccc(C(C)(C)C)cc2)sc2c1C(C(=O)OC)CC2 (configuration not stated),x,x,3.0,x,x,x
COc1ccc(NC(=O)N2CCc3nc(-c4ccc(OC)cc4C)c4c(c3C2)CO[C@@H](c2ccccc2)C4)cc1,3.98µM*,-1.1%,x,-5.9%,x,-2.0%[11.4 µM]
c1ccc(-c2cccc(N3CC[C@@]4(CCCNC4)C3)c2)cc1,u,8.6%,x,-14.4%,x,-12.3%
Cn1ccnc1SCC(=O)c1ccc([N+](=O)[O-])cc1,u,2.5%,x,x,x,x
[O-][N+]1=c2ccc(Nc3ccccc3)cc2=NC12CCCCC2,3.55µM*,68.1%[38.3 µM],18.8,-19.5%,1.0,-24.0%
O=C(CCN1C(=O)c2ccccc2S1(=O)=O)Nc1ccc2c(c1)OCCO2,6.31µM*,-7.3%[38.3 µM],-0.8,-15.8%,10.5,-0.3%
CC1(C)CC(CC(=O)Nc2ccc([N+](=O)[O-])cc2)C(=O)O1 (configuration not stated),-7.2%,3.2%[38.3 µM],12.9,-5.1%,8.5,7.1%
O=C(O)CNCCc1ccccc1,12.6%[13.5 µM],4.8%,x,-5.3%,x,2.0%[11.4 µM]
CN(C)CCCN1C(=O)C(=O)/C(=C(/O)c2ccc3c(c2)OCCO3)C1c1ccco1 (configuration not stated),-0.6%,-0.9%[38.3 µM],-5.9,-6.5%,-86.0*,-1.7%
Cc1cc([N+](=O)[O-])nn1CCCC(=O)N1CCN(c2ccc(F)cc2)CC1,u,6.1%,3.9,-4.6%,-119.3*,0.0%
COc1ccc(CNC(=O)C2COc3ccccc3O2)c(OC)c1 (configuration not stated),u,-4.6%[38.3 µM],4.7,4.47µM*,12.2,-15.4%
CCN1CCN(c2ccc([N+](=O)[O-])c(Sc3nc4ccccc4[nH]3)c2)CC1,3.1%,x,13.1,x,u,3.3%
CN(C)c1ccc(C(CN)c2c[nH]c3ccccc23)cc1 (configuration not stated),15.8µM*,15.5%,x,x,x,x
c1ccc(Oc2nc(NC3CCCCC3)c3[nH]cnc3n2)cc1,u,-1.5%,x,-4.2%,x,-2.3%[0.00818 µM]
CCOC(=O)c1c(CC(C)C)csc1/N=C/C1C(=O)CCCC1=O,11.2µM*,-4.5%,x,x,x,x
Cc1sc2nc(CN3CCOCC3)nc(NS(=O)(=O)c3ccc4c(c3)OCCO4)c2c1C,1.26µM*,-5.4%[38.3 µM],-0.3,-1.4%,18.5,-6.3%
N#CC(c1ccccn1)(c1ncc(C(F)(F)F)cc1Cl)N1CCOCC1 (configuration not stated),8.0%,-13.7%[38.3 µM],-6.7,-10.4%,-100.5*,-3.2%
CN(C)C(CNC(=O)CNC(=O)c1ccc(Br)cc1)c1ccccc1 (configuration not stated),0.4%,-11.4%,x,x,x,x
COc1ccc(C2NC(=O)NC(C)=C2C(=O)Nc2cc(C)cc(C)c2)c(OC)c1 (configuration not stated),x,x,-4.8,x,x,x
COC(=O)C1=C(C(=O)OC)[C@@H]2N(C)c3ccc(OC)cc3[C@@]23C[C@@H](C(=O)OC)N(S(=O)(=O)c2ccc4c(c2)OCCN4C)C3=N1,11.6%[13.5 µM],10.4%,x,-11.8%,x,-6.2%[11.4 µM]
Cc1cc(OC(=O)c2c(C)cc(O)cc2O)cc(O)c1C(=O)O,-12.6%,16.9%,x,15.8µM*,x,-11.4%
COc1ccccc1CC(=O)NCC1CCCO1 (configuration not stated),-6.6%,-14.0%[38.3 µM],-2.1,25.1µM*,4.1,-3.7%
CCCCOC(=O)c1ccc(NS(=O)(=O)c2c(C)nc3scc(C)n3c2=O)cc1,x,x,6.4,x,x,x
Cc1cccc(C)c1OCC(=O)Nc1c(C(=O)c2ccc(Br)cc2)oc2ccccc12,x,x,-2.2,x,x,x
O=c1c(O)c(-c2ccc(O)c(O)c2)oc2ccccc12,-15.0%,16.3%,1.6,-16.4%,x,u
SMILES,ALDH1A1 block,IMPase Li cell,IMPase cell inh,HPGD inh,PNC assembly inh,ALOX12 inhib
O=C(CCc1ccc(S(=O)(=O)N2CCOCC2)cc1)N/N=C/c1ccc(O)c(O)c1O,12.6µM*,0.7%,x,u,-110.5*,-5.2%
O=S(=O)(c1ccc(NC(=S)NC2CCCC2)cc1)N1CCCC1,14.1µM*,6.7%,x,x,x,x
N#CC1=C2SCN(Cc3ccco3)CN2C(=O)CC1c1c(F)cccc1Cl (configuration not stated),8.91µM*,-4.7%[38.3 µM],-7.0,17.8µM*,18.0,-7.5%
O=C(Nc1ccc(N2CCOCC2)c(Cl)c1)c1ccc([N+](=O)[O-])o1,u,12.4%,x,x,x,x
COc1ccc(CCNc2ccc(C)cc2)cc1,-6.7%,27.7%[38.3 µM],-1.7,-8.9%,-24.7,4.9%
CCCCNC(=O)C(c1ccc(OCC(=O)OC)c(C(=O)OC)c1)N(CCC1=CCCCC1)C(=O)CCCCCN1C(=O)NC(c2ccc(-c3ccccc3)cc2)C(C(=O)OCc2ccccc2)=C1C (configuration not stated),6.2%,-3.9%,x,-5.8%,x,-4.5%
Cn1cccc1/C=N/n1c(-c2ccc(Cl)cc2)n[nH]c1=S,10.7%,-3.1%,9.9,3.98µM*,4.6,5.8%
CCOC(=O)c1c(NC(=O)/C=C\C(=O)O)sc(C)c1-c1ccccc1,u,2.3%,x,x,x,x
Cc1ccc(Nc2nnns2)cc1,2.51µM*,18.3%[38.3 µM],4.4,22.4µM*,25.3,-2.9%
CCOc1ccc(C(=O)NCC(=O)OCc2cc(C(C)=O)ccc2OC)cc1,3.55µM*,3.8%,-1.3,-6.2%,u,0.6%
COC(=O)c1ccc(Nc2cc(C)nc3nc(C)nn23)cc1,6.9%,-4.5%,x,-26.2%,27.2,-3.7%
COc1ccc2nc(Nc3ccccc3)sc2c1,1.6%,41.0%,x,x,x,x
Cc1onc(-c2ccccc2Cl)c1C(=O)Nc1cccnc1,22.4µM*,6.8%,-6.0,-14.4%,u,1.8%
Brc1ccccc1-c1nnc(COc2cccc3cccnc23)o1,u,35.3%[38.3 µM],12.0,u,u,-3.9%
COc1ccc(Cc2nnc3c4cnn(C)c4ncn23)cc1,1.7%,22.6%[38.3 µM],8.4,-8.1%,-85.9*,3.4%
Clc1ccc(Cn2c(/C=C/c3ccco3)nc3ccccc32)cc1,u,8.9%,x,u,-84.2*,-7.1%
Cc1ccc(NC(=O)/C=C/c2ccc([N+](=O)[O-])s2)c(C)c1,-7.6%,-1.3%,5.5,-17.8%,-97.5*,-3.2%
CCCn1cnc2c(SCC(=O)O)nc(N)nc21,10.0%[13.5 µM],2.7%,x,-2.3%,x,1.3%[11.4 µM]
O=C(Cc1ccccc1)Nc1nnc(SCC(=O)NC2CCCC2)s1,9.4%,-5.9%,x,x,x,x
CCN(CC)c1ccc(/C=C(/C#N)C(=O)NC(C)C)o1,10µM*,51.4%,x,x,x,x
